Data: PubChem BioAssay (NCATS)
Results filed as inconclusive are left out. The source made the active and inactive calls. Calls follow the shape of the dose curve; as a rule, active = well fitted cell-killing curve with a large enough effect; inconclusive = small, poorly fitted or top-dose-only effect, or effect the other way; inactive = flat fitted curve, though single readings scatter. Where a SMILES comes first, the peptide text is derived from it. Bridges are numbered along the chain shown (N, C = ends). [ ]: non-standard residue; d: D form. NMeY = CN[CH](Cc1ccc(O)cc1)C(=O)O

Key:
Assay in all cases: Primary qHTS to identify gynecologic anti-cancer compounds using libraries of approved drugs and bioactive compounds (AID 1345084); also: nearly all actives have a fitted effect of over 55% in size
[1] = tested on: C33A; conditions: Gynecologic cancer cell panel viability, ATPlite luminescence, 48 h; series mostly up to 57.5 µM
Summary of the method: (§1)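 Cells, 1,000 per well, plated 16 h, then exposed 48 h at 37 C to compounds. Viability by ATPlite luminescence after 15 min at room temperature.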

[2] = tested on: CAOV3; conditions: Gynecologic cancer cell panel viability, ATPlite luminescence, 48 h; series mostly up to 57.5 µM
Summary of the method: as §1

[3] = tested on: CASKI; conditions: Gynecologic cancer cell panel viability, ATPlite luminescence, 48 h; series mostly up to 57.5 µM
Summary of the method: as §1

[4] = tested on: Es-2; conditions: Gynecologic cancer cell panel viability, ATPlite luminescence, 48 h; series mostly up to 57.5 µM
Summary of the method: as §1

[5] = tested on: HeLa; conditions: Gynecologic cancer cell panel viability, ATPlite luminescence, 48 h; series mostly up to 57.5 µM
Summary of the method: as §1

[6] = tested on: Hek293T; conditions: Gynecologic cancer cell panel viability, ATPlite luminescence, 48 h, control line for the selectivity index; series mostly up to 57.5 µM
Summary of the method: as §1

[7] = tested on: JEG-3; conditions: Gynecologic cancer cell panel viability, ATPlite luminescence, 48 h; series mostly up to 57.5 µM
Summary of the method: as §1

[8] = tested on: OV90; conditions: Gynecologic cancer cell panel viability, ATPlite luminescence, 48 h; series mostly up to 57.5 µM
Summary of the method: as §1

[9] = tested on: PA-1; conditions: Gynecologic cancer cell panel viability, ATPlite luminescence, 48 h; series mostly up to 57.5 µM
Summary of the method: as §1

[10] = tested on: SKOV3; conditions: Gynecologic cancer cell panel viability, ATPlite luminescence, 48 h; series mostly up to 57.5 µM
Summary of the method: as §1

[11] = tested on: Tov-21-G; conditions: Gynecologic cancer cell panel viability, ATPlite luminescence, 48 h; series mostly up to 57.5 µM
Summary of the method: as §1

[12] = tested on: Tov112D; conditions: Gynecologic cancer cell panel viability, ATPlite luminescence, 48 h; series mostly up to 57.5 µM
Summary of the method: as §1

Measured: Potency

N#C[C@@H]1C[C@H](F)CN1C(=O)CNC1[C@H]2CN(C(=O)c3ccc(F)cc3)C[C@@H]12 (some centres undefined)
inactive: [1] | [2] | [3] | [4] | [5] | [6] | [7] | [8] | [9] | [10] | [11] | [12]

c1ccc(-c2ncc(CN3CCN(c4ncccn4)CC3)[nH]2)cc1
inactive: [1] | [2] | [3] | [4] | [5] | [6] | [7] | [8] | [9] | [10] | [11] | [12]

CC1=C2C[C@H]3O[C@@]3(C)CCC3O[C@@]3(C)C[C@@]2(O)OC1=O (some centres undefined)
inactive: [1] | [2] | [3] | [4] | [5] | [6] | [7] | [8] | [9] | [10] | [11] | [12]

[N-]=[N+]=N[C@]1(CO)O[C@@H](n2ccc(=O)[nH]c2=O)[C@@H](O)[C@@H]1O
inactive: [1] | [2] | [3] | [4] | [5] | [6] | [7] | [8] | [9] | [10] | [11] | [12]

CC(=O)CCC1=C(C)C(O[C@@H]2O[C@H](CO)[C@@H](O)[C@H](O)[C@H]2O)C(O)CC1(C)C (some centres undefined)
inactive: [1] | [2] | [3] | [4] | [5] | [6] | [7] | [8] | [9] | [10] | [11] | [12]

O=C(O)CC(=O)OC[C@H]1O[C@@H](Oc2ccc3c(c2)OC[C@H]2c4cc5c(cc4O[C@@H]32)OCO5)[C@H](O)[C@@H](O)[C@@H]1O
inactive: [1] | [2] | [3] | [4] | [5] | [6] | [7] | [8] | [9] | [10] | [11] | [12]

O=C(CO)[C@@H](O)[C@H](O[C@@H]1O[C@H](CO)[C@H](O)[C@H](O)[C@H]1O)[C@H](O)CO
inactive: [1] | [2] | [3] | [4] | [5] | [6] | [7] | [8] | [9] | [10] | [11] | [12]

O=C(NCc1cccc(O)c1)c1cc2cc(F)ccc2[nH]1
inactive: [1] | [2] | [3] | [4] | [5] | [6] | [7] | [8] | [9] | [10] | [11] | [12]

O=C(O)c1cc(I)ccc1NC(=O)[C@H](Cc1ccccc1)NCc1ccccc1
inactive: [1] | [2] | [3] | [4] | [5] | [6] | [7] | [8] | [9] | [10] | [11] | [12]

C=C[C@H]1[C@H](O[C@@H]2O[C@H](CO)[C@@H](O)[C@H](O)[C@H]2O)OC=C(C(=O)OC)[C@H]1C[C@@H]1c2cc(O)c(O)cc2CCN1C(C)=O
inactive: [1] | [2] | [3] | [4] | [5] | [6] | [7] | [8] | [9] | [10] | [11] | [12]

CC1(C)CC2C(O)c3cocc3CC(C)(O)C2C1 (centres undefined)
inactive: [1] | [2] | [3] | [4] | [5] | [6] | [7] | [8] | [9] | [10] | [11] | [12]

C=C1C(O)CC2C(C(=O)O)=COC(O[C@@H]3O[C@H](COC(=O)/C=C/c4ccc(O)cc4)[C@@H](O)[C@H](O)[C@H]3O)C12 (some centres undefined)
inactive: [1] | [2] | [3] | [4] | [5] | [6] | [7] | [8] | [9] | [10] | [11] | [12]

C[C@]12C=C[C@@]3(CCC4[C@](C)(CO)CCC[C@@]4(C)C3CC1)C2 (some centres undefined)
inactive: [1] | [2] | [3] | [4] | [5] | [6] | [7] | [8] | [9] | [10] | [11] | [12]

CC/C=C\CC1C(=O)C=CC1(CCCCCCCC(=O)O)OC(C)=O (centres undefined)
inactive: [1] | [2] | [3] | [4] | [5] | [6] | [7] | [8] | [9] | [10] | [11] | [12]

Cc1ccc(NC(=O)C(=O)NC2CC(C)(C)NC(C)(C)C2)cc1
inactive: [1] | [2] | [3] | [4] | [5] | [6] | [7] | [8] | [9] | [10] | [11] | [12]

C[C@@H]1O[C@@H](OC[C@H]2O[C@@H](OC(CCCCc3ccc(O)cc3)CCc3ccc(O)cc3)[C@H](O)[C@@H](O)[C@@H]2O)[C@H](O)[C@H](O)[C@H]1O (some centres undefined)
inactive: [1] | [2] | [3] | [4] | [5] | [6] | [7] | [8] | [9] | [10] | [11] | [12]

COc1cccc(C(=O)N2CCN(C(=O)COc3cccc(C)c3)CC2)c1OC
inactive: [1] | [2] | [3] | [4] | [5] | [6] | [7] | [8] | [9] | [10] | [11] | [12]

CC(=O)OC1C(OC(=O)c2ccccc2)C2C(C)(C)CC(=O)CC2(C)C23CCC(C)(C2)C(O)CC13 (centres undefined)
inactive: [1] | [2] | [3] | [4] | [5] | [6] | [7] | [8] | [9] | [10] | [11] | [12]

CCCOC(c1cc2nccc(C(=O)O)c2[nH]1)c1ccccc1Cl (centres undefined)
inactive: [1] | [2] | [3] | [4] | [5] | [6] | [7] | [8] | [9] | [10] | [11] | [12]

C=C1[C@H](OC(C)=O)[C@H]2[C@@H](OC(C)=O)[C@](C)(OC(C)=O)C[C@]2(OC(C)=O)C(=O)[C@H](C)/C=C/C(C)(C)C(=O)[C@H](OC(=O)C(C)C)[C@H]1OC(C)=O
inactive: [1] | [2] | [3] | [4] | [5] | [6] | [7] | [8] | [9] | [10] | [11] | [12]

CCC(Nc1ncnc2nc[nH]c12)c1nc2cccc(F)c2c(=O)n1-c1ccccc1 (centres undefined)
inactive: [1] | [2] | [3] | [4] | [5] | [6] | [7] | [8] | [9] | [10] | [11] | [12]

O=C(Nc1ccn[nH]1)c1c(F)cccc1F
inactive: [1] | [2] | [3] | [4] | [5] | [6] | [7] | [8] | [9] | [10] | [11] | [12]

C=CC/C=C\C/C=C\CCCCCCCc1cccc(O)c1C(=O)O
inactive: [1] | [2] | [3] | [4] | [5] | [6] | [7] | [8] | [9] | [10] | [11] | [12]

CCC(C)C1NC(=O)C2CCCN2C(=O)C(NC(C)=O)C(C)OC(=O)C(Cc2ccc(OC)cc2)N(C)C(=O)C2CCCN2C(=O)C(C(C)C)NC1=O (centres undefined) (Ac-TPIVP[NMeY](Me); ester 1-C; configuration not given here)
inactive: [1] | [2] | [3] | [4] | [5] | [6] | [7] | [8] | [9] | [10] | [11] | [12]

CC1(C)CCC[C@]2(C)[C@H]3CC(=O)O[C@]3(C)CC[C@@H]12
inactive: [1] | [2] | [3] | [4] | [5] | [6] | [7] | [8] | [9] | [10] | [11] | [12]

CC(=O)CC1CCC(C(C)C(=O)OCC(O)CO)O1 (centres undefined)
inactive: [1] | [2] | [3] | [4] | [5] | [6] | [7] | [8] | [9] | [10] | [11] | [12]

CCc1c(-c2ccccc2)c(-c2ccccc2)nn1-c1ccccc1-c1cccc(OCC(=O)O)c1
inactive: [1] | [2] | [3] | [4] | [5] | [6] | [7] | [8] | [9] | [10] | [11] | [12]

CC(C)CC(=O)OC1OC=C(CO[C@@H]2O[C@H](CO)[C@@H](O)[C@H](O)[C@H]2O)C2CC(O)C(O)(CO)C12 (some centres undefined)
inactive: [1] | [2] | [3] | [4] | [5] | [6] | [7] | [8] | [9] | [10] | [11] | [12]

COc1cc2c3c(cc4ccccc4c3c1O)NC2=O
inactive: [1] | [2] | [3] | [4] | [5] | [6] | [7] | [8] | [9] | [10] | [11] | [12]

COc1cc2c(cc1OC)CC(=O)N(CCCNC[C@H]1Cc3cc(OC)c(OC)cc31)CC2
inactive: [1] | [2] | [3] | [4] | [5] | [6] | [7] | [8] | [9] | [10] | [11] | [12]

O=C(CCc1nnc2n(Cc3ccc(Cl)cc3)c(=O)c3ccccc3n12)NCCC1=CCCCC1
inactive: [1] | [2] | [3] | [4] | [5] | [6] | [7] | [8] | [9] | [10] | [11] | [12]

C=C[C@H]1[C@H](O[C@@H]2O[C@H](CO)[C@@H](O)[C@H](O)[C@H]2O)OC=C(C(=O)OC)[C@H]1CCOC(=O)c1cc(O)c(O)c(O)c1
inactive: [1] | [2] | [3] | [4] | [5] | [6] | [7] | [8] | [9] | [10] | [11] | [12]
